These results are taken from PubChem BioAssay (NCATS).

SMILES strings stand for the structures. Active and inactive are the calls of the source. Calls come from the whole dose curve; as a rule, active = well fitted curve in the direction sought with a large enough effect; inconclusive = small, poorly fitted or top-dose-only effect, or another doubt; inactive = no such curve, though single readings can be large or run the other way.

This experiment can be described thus: Validation qHTS assay for inhibitors of Activation Induced Cytidine Deaminase (AID): UDG Counterscreen signal (AID 1347427). Conditions: biochemical UDG counterscreen, fluorescence signal; series mostly up to 115 µM. An excerpt: Assay Provider (PI) Patricia Gearhart Ph.D.
National Institute on Aging
National Institute of Health (NIH), Bethesda, MD
Assay Provider (PI) Rahul Kohli Ph.D.
Perelman School of Medicine
University of Pennsylvania, Philadelphia, PA
Activation-Induced Deaminase (AID) is a cytosine deaminase which converts cytosine into uracil within stretches of ssDNA. The presence of uracil in DNA initiates a cascade of mutagenic DNA repair to introduce point mutations and DNA double strand breaks. Specific targeting of AID to the immunoglobulin heavy chain loci (Igh) promotes mutagenesis in the antibody variable region for somatic hypermutation (SHM) or switch regions leading to class switch recombination (CSR). However, AID also plays a role in accumulating unnecessary mutations across the genome. Mis-targeting of AID results in the initiation of tumor development and leads to greater drug resistance among cancer cells when continually expressed. To identify an AID inhibitor, a small molecule library will be screened in collaboration with NCATS core facility at NIH. To confirm biological function, inhibitors will be examined in an in vitro murine B-cell activation assay and subsequent secondary validation screens. Top molecules will be further screened to identify inhibitory efficacy against a wild type primary splenocytes assay. Using these approaches, we hope to identify a small molecule with great efficacy and low toxicity for use as a molecular probe to further characterize AID's intricacies, or even as a therapeutic.
A FRET based analysis of cytosine deamination, was developed to identify potential inhibitors of AID catalytic activity. This screen has two signal output, Read 1 evaluates the AID inhibition response. The second readout (Read 2) evaluates UDG response and is uses as a counterscreen to exclude false positive inhibitors. Inhibition in AID and inactivity in the UDG signal is the desired outcome for this assay.
SEQUENCE No. (e.g., 1, 2, 3, etc.); […] (e.g., Cells, Incubation, Reagent, etc.); VALUE; DESCRIPTION
1a; Reagent; 3 uL; [4/3x] 1 uM AID/2.67 U/mL UDG
1b; Reagent; 3 uL; 2 U/mL UDG
1c; Reagent; 3 uL; 1 uM AID
2a; Compound; 46 nL; Follow-up plates (0.64 uM - 10 mM)
2b; Control; 46 nL; ATA ([…] - 10 mM)
3; Time; 10 min; incubation at room temperature
5; Time; 4 hr; incubation at room temperature
6; Reagent; 4 uL; [2x] 250 mM NaOH
7; Time; 15 sec; centrifuge at 1000 rpm
8; Time; 30 min; incubation at room temperature
9a; Detection; fluorescence (Read 1: AID); EnVision (PerkinElmer) plate reader, 540 excitation and 590 emission filters
9b; Detection; fluorescence (Read 2: UDG); EnVision (PerkinElmer) plate reader, 560 excitation and 665 emission filters
NOTES (numbers refer to sequence above)
1a; Reagents were dispensed in a medium-binding black solid-bottom Greiner plates (789176F) using a BioRptr liquid dispenser. Dispense 3 uL of [4/3x] 1 uM AID (provided by Kohli lab) and [4/3x] 2 U/mL UDG (NEB M0280L) into columns 1, 2, 5 to 48.
1b; Dispense 3 uL of [4/3x] 2 U/mL UDG into column 3.
1c; Dispense 3 uL of [4/3x] 1 uM AID into column 4.
2b; 10 mM Aurintricarboxylic Acid (Sigma A1895) (ATA, 8-point, n = 2, 1:2.5 dilution in column 2) double pin-transferred (Dip Factor = 2) using the Kalypsys (Wako USA) pintool equipped with a 1536 pinhead for a [final] range of 186 nM - 114 uM.
3; Room temperature incubation.
4; Dispense 1 uL of substrate mixture from the Kohli lab [4x] […] DJC20 and [4x] 250 nM DJC23 into columns 1 to 48 .
5; Room temperature incubation.
6; Dispense 4 uL of substrate mixture [2x] 250 mM NaOH into columns 1 to 48.
7; Centrifugation step to remove bubbles.
8; Room temperature incubation
9a; Fluorescence signal (column label AID) was read using the EnVision plate reader. Excitation filter = 540(8) nm, barcode = 311; Emission filter = 590(20) nm, barcode = 217; Mirror = D555, barcode = 405.
9b; Fluorescence signal (column label UDG) was read using the EnVision plate reader. […]
A general note: In qHTS, concentration-response curves come from the screen itself.
Take `CCO/C([O-])=N/c1c[n+](N2CCOCC2)no1`: the molecule was classed as inactive. Take `CCCNC(C)C(=O)Nc1ccccc1C` (stereo not given): the molecule was called inactive. Next, `C[C@@H](O)[C@H]1C(=O)N2C(C(=O)O)=C(SCCN=CN)C[C@H]12`: “inactive”; `CC(C)NCC(O)c1cc(O)cc(O)c1` (stereo not given): “inactive”; `CCCCNc1c(C(=O)OCC)c(C)nc2c1cnn2CC`: “inactive”. Regarding `CSc1ccc(C(=O)c2[nH]c(=O)[nH]c2C)cc1`, the molecule was classed as inactive. Next, `CN(C)CC/C=C1\c2ccccc2COc2ccccc21`: “inactive”; `CCN1CCc2nc(N)oc2CC1`: “inactive”. Next, `C[C@]12C=CC(=O)C=C1CC[C@H]1[C@@H]3C[C@@H](O)[C@](O)(C(=O)CO)[C@@]3(C)C[C@H](O)[C@@]12F`: “inactive”. For `COCCc1ccc(OCC(O)CNC(C)C)cc1` (stereo not given) the value was “inactive”; for `CCCCNC(=O)NS(=O)(=O)c1ccc(C)cc1`, “inactive”; for `CCC(=O)c1ccc2c(c1)N(CCCN(C)C)c1ccccc1S2`, “inactive”. As for `Cc1ccc(=O)n(-c2ccccc2)c1`, the molecule was called inactive. For `CC(C)(C)c1ccc(C(=O)CCCN2CCC(OC(c3ccccc3)c3ccccc3)CC2)cc1` the value was “inactive”; for `CCc1c(C)[nH]c2c1C(=O)C(CN1CCOCC1)CC2` (stereo not given), “inactive”. For `CC(C)(C)NCC(O)c1cc(O)cc(O)c1` (stereo not given) the value was “inactive”.

For `CNC1(C)C2CCC(C2)C1(C)C` (stereo not given), the outcome was inactive. Take `CCN(Cc1ccncc1)C(=O)C(CO)c1ccccc1` (stereo not given): the outcome was inactive. With `O=C(O)CCCCCCCC(=O)O`, the molecule was classed as inactive. Next, `CCNC(=O)N1CCN(CCCC(c2ccc(F)cc2)c2ccc(F)cc2)CC1`: “inactive”; `CC1=C(C)C(=O)C(CCCCC#CCCCC#CCO)=C(C)C1=O`: “inactive”; `CCCN(CCC)C(=O)C(CCC(=O)O)NC(=O)c1ccccc1` (stereo not given): “inactive”.

Consider `COC(=O)C1=C(C)NC(C)=C(C(=O)OC(C)(C)CN(C)CCC(c2ccccc2)c2ccccc2)C1c1cccc([N+](=O)[O-])c1` (stereo not given), for which the molecule was called inactive.

Turning to `Cc1ccc(Cl)c(Nc2ccccc2C(=O)O)c1Cl`, the result was inactive. For `O=C(CCNNC(=O)c1ccncc1)NCc1ccccc1`, the call was inactive.

Take `Brc1c(NC2=NCCN2)ccc2nccnc12`: the outcome was inactive. Next, `CCCN(CCC)CCc1cccc2c1CC(=O)N2`: “inactive”; `c1cnc(N2CCN(Cc3ccc4c(c3)OCO4)CC2)nc1`: “inactive”; `COc1ccc(CCN(C)CCCC(C#N)(c2cc(OC)c(OC)c(OC)c2)C(C)C)cc1OC` (stereo not given): “inactive”.

Regarding `CCCOc1ccccc1-c1nc2n[nH]nc2c(=O)[nH]1`, the outcome was inactive. For `CN1CCN(CC(=O)N2c3ccccc3C(=O)Nc3cccnc32)CC1` the value was “inactive”; for `NC(N)=N/N=C/c1c(Cl)cccc1Cl`, “inactive”. `Cc1ccc(/C(=C\CN2CCCC2)c2ccccn2)cc1`: the result was inactive. Next, `CCc1cccc(N(C)C(N)=Nc2cccc3ccccc23)c1`: “inactive”; `O=C(O)CN(CCOCCOCCN(CC(=O)O)CC(=O)O)CC(=O)O`: “inactive”. For the molecule `OCCN1CCN(CC/C=C2/c3ccccc3Sc3ccc(C(F)(F)F)cc32)CC1`, the molecule was classed as inactive. Next, `O=C(O)CN(CCN(CC(=O)O)CC(=O)O)CCN(CC(=O)O)CC(=O)O`: “inactive”; `CC(C(=O)O)c1ccc(CC2CCCC2=O)cc1` (stereo not given): “inactive”; `COC(=O)[C@@H](N)Cc1ccc(O)c(O)c1`: “inactive”. Next, `CCCN1C[C@H](CSC)C[C@@H]2c3cccc4[nH]cc(c34)C[C@H]21`: “inactive”.
